Screening results (PubChem)
aSyn 5UTR act = Activators via SNCA 5'UTR binding, MLPCN | alpha-synuclein 5'UTR reporter, activators screen | activity score, % (tested at 7.5 µM), hits read low | actives 7.1% (n = 300,000) | AID 1814, 2009; in the data active = activity score below about -60%
* marks the source's active call; other numbers are inactive results. These entries were drawn from the full list.

SMILES | aSyn 5UTR act
COc1cc(/C=N/NC(N)=S)ccc1OCc1ccc(C)cc1 | -178.8*
O=c1[nH]c(-c2ccc(O)cc2)nc2scc(-c3cccs3)c12 | -137.7*
Cc1nc(NCc2ccco2)c2c(C)c(C)sc2n1 | -176.5*
C=CCOc1ccc2c(OC)c3ccoc3nc2c1OC | -81.1*
Nc1ccc(C(=O)OCC(=O)N2CCOCC2)cc1[N+](=O)[O-] | -70.8*
Nc1nonc1-n1nnc(C(=O)N/N=C/c2ccc(OCc3cccc(Cl)c3)cc2)c1CN1CCCCC1 | -135.7*
CC(C)COc1ccc(C(=O)Nc2sc3c(c2C(=O)O)CC(C)(C)OC3)cc1 | 62.6
CCC(=O)Nc1cccc(-c2nnc(-c3ccccc3)o2)c1 | -201.3*
CCOc1ccc(NC(=O)c2cccnc2C(=O)O)cc1 | -108.8*
CCOc1ccc(Nc2nc3ccccc3n2C)cc1 | -163.4*
c1ccc(-c2nnc(-c3ccccn3)nn2)nc1 | -121.8*
COc1cccc(NC(=O)c2csc3c2CCCC3)c1 | -133.8*
Cc1ccc(C(=O)Nc2nc(C)c(C)s2)o1 | -114.2*
Cn1cccc1C(=O)C(=O)Nc1cccc(Cl)c1Cl | -147.6*
Cc1cccc(NC(=O)c2ccc3nccnc3c2)n1 | -75.9*
CC(C)CCNC(=O)/C=C/c1ccc(Br)cc1 | -64.1*
CN1C2=CC=CC=CC2=[N+](C)C12C([N+](=O)[O-])=CC(=[N+]([O-])[O-])C=C2[N+](=O)[O-] (configuration not stated) | -73.2*
Cc1ccc(C(=O)NCCc2csc(-c3cccnc3)n2)cc1 | -76.7*
CC1=NN(c2ccc(C(=O)O)cc2)C(=O)/C1=C/c1ccc(-c2ccccc2F)o1 | -88.1*
Cc1cccc(NC(=O)Nc2cc(C)cc(C)n2)c1 | -183.7*
O=C(Nc1ccccc1F)c1ccc([N+](=O)[O-])s1 | -115.2*
Cc1nc2ccccc2c(=O)n1/N=C/c1cn(-c2ccccc2)nc1-c1cccs1 | -67.4*
Cc1cc(-c2ccccc2)nc(N/N=C/c2ccccc2F)n1 | -159.9*
Cc1cccc(/C(N)=N/OC(=O)CCc2ccccc2)c1 | -156.6*
Cc1ccc(O)c(/C=N/NC(=O)Cc2ccc(Cl)cc2)c1 | 61.5
SMILES | aSyn 5UTR act
COc1ccc(C(=O)N/N=C(\c2ccccc2)c2ccccn2)cc1 | 107.0
CCc1ccn2cc(-c3cc(-c4ccccc4)no3)nc2c1 | 94.4
O=C(Nc1ccc2c(c1)OCO2)c1ccc(COc2ccc3c(c2)CCC3)o1 | -76.1*
Cc1c(C(=O)NCC2CCCO2)oc2ccc(Br)cc12 (configuration not stated) | -81.7*
COCC(C)NC(=O)c1cc(-c2ccccc2OC)on1 (configuration not stated) | -102.2*
CCOc1ccc(/C=N/Nc2nc(C)cs2)c(O)c1 | -259.6*
C1CCC(c2nn3c(-c4n[nH]c5c4CCC5)nnc3s2)CC1 | 56.2
CCOc1ccccc1CNC(=O)c1cc2oc3ccccc3c2n1CC | 65.6
O=c1c2c3c(sc2nc2sc(C4CC4)nn12)CCCC3 | -130.1*
CCOC(=O)c1ccc2c(c1)[nH]c(=S)n2CC | -64.2*
CCOc1ccc(NC(=O)c2cccc3c2C(=O)N(Cc2cccnc2)C3)cc1 | -110.7*
COc1ccc(CNc2nc(-c3ccccc3)nn2C(=O)c2ccc([N+](=O)[O-])cc2)cc1 | -120.0*
CCOC(=O)c1ccc(NC(=O)c2ccccc2C)cc1 | -156.4*
Cc1cc(Cl)c2oc(C(=O)NCCC3CCCCO3)c(C)c2c1 (configuration not stated) | -62.9*
O=C(NCC1CCCO1)c1c(O)c2ccccc2[nH]c1=O (configuration not stated) | -140.0*
O=C(Oc1ccc2ccc(OC(=O)N3CCCCCC3)cc2c1)N1CCCCCC1 | -80.8*
Nc1cc(C(=O)OCC(=O)N2CCCC2)ccc1Cl | -61.5*
CCN(CC)c1ccc(NC(=S)NC(=O)c2cccs2)cc1 | -156.1*
Nc1c2c(nc3sc4c(c13)CCCC4)-c1ccccc1CC2 | -75.3*
Cc1cc(C)n(-c2ccc(C(=O)Nc3ccc4c(c3)OCCO4)cc2)n1 | -100.6*
CC1(C)Cc2c(sc3ncnc(NNC(=S)NCc4ccccc4)c23)CO1 | 86.8
O=c1c(-c2ccc(O)cc2)coc2cc(O)cc(O)c12 | -99.2*
CN1CCC(=NNC(=O)C(=O)Nc2ccc(F)cc2)CC1 | -92.5*
O=C(/C=C/Nc1ccc(F)cc1)c1ccc(Oc2ncccn2)cc1 | -114.9*
O=c1[nH]c2ccccc2nc1/C=C/c1ccc(Cl)cc1 | -227.2*
SMILES | aSyn 5UTR act
CC(C)Oc1cc(O)c2c(=O)c(-c3ccc(O)cc3)coc2c1 | -138.3*
COc1ccccc1-c1cc(C(=O)Nc2cc(C)on2)no1 | -146.1*
CC(C)CC(=O)Nc1ccc2ccccc2c1 | -99.1*
COc1cccc(NC(=O)CC(=O)c2ccccc2)c1 | -111.5*
O=C(CCCN1C(=O)/C(=C/c2ccc3c(c2)OCO3)SC1=S)Nc1cccc(C(=O)O)c1 | 72.9
O=C(NC(=S)Nc1ccc(Br)cc1)C1CCC1 | -95.5*
CC(C)OC(=O)/C(C#N)=C/c1cn(Cc2ccccc2)c2ccccc12 | 74.8
Cc1ccoc1C(=O)Nc1ccc(CC(=O)O)cc1 | 83.9
O=C(Nc1cccc(Cl)c1)Nc1ccc2c(c1)OCO2 | -159.3*
COc1ccc(NC(=O)CSc2ccc3c4c(cccc24)C(=O)c2ccccc2-3)cc1 | -65.5*
Cc1cc(C(=O)NC2CCCCC2)c(C)n1-c1ccc(F)cc1 | -174.2*
Nc1nn2cc(-c3ccc(Br)cc3)nc2c2ccccc12 | -164.5*
Cc1cc(N(C)/N=C/c2ccccc2O)nc(-c2ccccc2O)n1 | -97.2*
C(=C\c1ccccc1)/C=N/N1CCN(Cc2ccccc2)CC1 | -73.7*
CN(C)S(=O)(=O)c1ccc(C(=O)Nc2nnc(-c3ccc4c(c3)CCCC4)o2)cc1 | 69.0
COc1cc(/C=C/C(=O)c2ccc(Cl)s2)cc(OC)c1O | -164.1*
c1ccc2c(Nc3nc4c(s3)CCCC4)cccc2c1 | -157.0*
CCOc1ccc(-c2cc(CCCC(=O)NCc3ccco3)no2)cc1 | 72.8
Fc1ccc(-c2nnsc2Sc2ccccn2)cc1 | -84.5*
O=C(/C=C/c1ccc2c(c1)OCO2)c1ccccn1 | -140.3*
O=C(c1ccc(-c2ccc([N+](=O)[O-])cc2Cl)o1)N1CCOCC1 | -134.6*
Cn1c(=O)oc2cc(S(=O)(=O)N3CCCC(C(=O)NC4CCCc5ccccc54)C3)ccc21 (configuration not stated) | 63.1
COc1ccccc1NC(=O)/C=C\c1ccco1 | -83.8*
N/C(=N\OC(=O)c1ccc2ccccc2c1)c1ccccn1 | 95.5
CCOC(=O)c1ccccc1NC(=O)CSc1nc2ccccc2o1 | -87.6*
SMILES | aSyn 5UTR act
Nc1cnc(-c2ccccc2)nc1Cl | -62.5*
Cc1cc(-c2nc3ncccc3o2)ccc1NC(=O)CC(C)C | -74.7*
COc1ncccc1-c1nnn(-c2ccc(F)cc2)n1 | -97.0*
CCOC(=O)c1ccccc1NC(=O)Cn1c(-c2nonc2N)nc2ccccc21 | 73.0
C#CCNC(=O)/C=C/c1ccc(OC)cc1 | -75.0*
Nc1ccccc1C#CC(=O)c1ccccc1 | -90.1*
COc1ccc(-c2cc(C(=O)N3CCCCC3)no2)cc1OC | -111.7*
O=C(Cn1c(/C=C/c2ccccc2)nc2ccccc21)Nc1ccc(F)cc1 | -71.5*
